Apoferritin bind = binds horse apoferritin like a general anesthetic | apoferritin/1-aminoanthracene competitive binding, fluorescence | Potency, µM (titrated, usually from 77.5 µM), without a hit: at the top dose activity change, negative = displacement, hits mostly inhibitors | P02791 | hit rate 0.074% among 350,000; also: potency is read from the fitted curve at half-maximal effect; % is scaled to controls: 0 for no effect and ±100 for the full control effect; nearly all actives have a fitted effect of over 20% in size
Target sequence (P02791 2-175 limits assumed): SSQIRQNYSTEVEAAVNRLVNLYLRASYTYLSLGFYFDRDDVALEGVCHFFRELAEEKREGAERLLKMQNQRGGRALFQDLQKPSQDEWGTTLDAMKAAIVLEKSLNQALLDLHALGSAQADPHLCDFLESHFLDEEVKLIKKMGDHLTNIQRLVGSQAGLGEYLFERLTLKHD
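Probe: 1-aminoanthracene (50% saturated, PBS). Protein: horse-spleen apoferritin, 10 uM. Incubation: 10 min, room temperature. Detection: 380 nm excitation, 535 nm emission. Analysis: normalized response, four-parameter Hill.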
A549 viability = kills or reduces viability of A549 cells in Nrf2 counter-screen | AID 504648 | Potency, µM (highest dose often 46 µM), inactives show top-dose activity change, negative = cytotoxicity, most hits filed as inhibitors | A549 ARE-Fluc cells, CellTiter-Fluor viability, 18-24 h | hit rate 0.16% among 390,000; also: potency is read from the fitted curve at half-maximal effect; % is scaled to controls: 0 for no effect and ±100 for the full control effect
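A549 ARE-Fluc cells in 5% FBS OPTI-MEM, 5000 cells/well, rested 2 h then exposed to compounds in concentration-response for 18-24 h at 37 °C. Viability by CellTiter-Fluor fluorescence (Ex 405/Em 525) after 30 min; luciferase luminescence (BugLite, 15 min, RT) read afterwards.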
Nrf2 block = blocks Nrf2 signaling; A549 ARE-Fluc reporter, luciferase luminescence, 18-24 h; Potency, µM (top dose mostly 46 µM), inactives show at the highest dose activity change, negative = inhibition, actives largely listed as inhibitors; hit rate 2.1% among 360,000; also: potency is read from the fitted curve at half-maximal effect; % is scaled to controls: 0 for no effect and ±100 for the full control effect; nearly all actives have a fitted effect of over 60% in size
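A549 ARE_Fluc cells (5000/well, 5% FBS OPTI-MEM) pre-incubated 2 h, then treated with compounds 18-24 h at 37C/5% CO2 in concentration-response. CellTiter-Fluor viability read first; BugLite luciferase luminescence after 15 min at room temperature gives Nrf2 activity.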
mIDH1 inhibitor = inhibitors of human mutant IDH1 R132H | O75874 | IDH1-R132H enzyme, NADPH consumption, diaphorase/resazurin fluorescence | Potency, µM (series often up to 76.6 µM), for the others: top-dose activity change, negative = inhibition, most hits filed as inhibitors | hit rate 0.093% among 390,000; also: potency is read from the fitted curve at half-maximal effect; % is scaled to controls: 0 for no effect and ±100 for the full control effect; nearly all actives have a fitted effect of over 65% in size
Target sequence (O75874 whole entry R132H, stated change not applied): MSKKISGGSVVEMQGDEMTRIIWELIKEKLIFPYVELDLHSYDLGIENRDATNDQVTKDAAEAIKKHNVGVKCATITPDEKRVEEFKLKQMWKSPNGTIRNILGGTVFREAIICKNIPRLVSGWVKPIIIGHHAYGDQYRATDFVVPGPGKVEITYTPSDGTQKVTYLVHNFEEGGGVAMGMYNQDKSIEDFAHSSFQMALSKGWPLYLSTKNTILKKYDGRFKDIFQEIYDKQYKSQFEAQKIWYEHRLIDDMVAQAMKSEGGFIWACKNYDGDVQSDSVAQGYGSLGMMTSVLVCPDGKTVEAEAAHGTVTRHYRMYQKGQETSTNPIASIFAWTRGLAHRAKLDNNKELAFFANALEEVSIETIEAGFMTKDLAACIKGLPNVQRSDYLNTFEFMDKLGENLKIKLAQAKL
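IDH1-R132H (0.5 ug/mL) preincubated 30 min with compound, then NADPH (0.016 mM) and alpha-KG (2 mM) added; 80 min at RT, pH 7.5. Remaining NADPH coupled via diaphorase/resazurin to fluorescence (540/590 nm); concentration-response curves normalized to no-enzyme control.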
Giardia kill = Giardia lamblia killing | AID 540267 | hit rate 0.15% among 340,000 | Giardia lamblia trophozoite viability | activity change, % at 7.66 µM, hits read low; in the data active = activity change below about -80%; inconclusive = between about -30% and that limit;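 also: parasites exposed to compound for two days anaerobically before the ATP read; % is scaled to controls: 0 for no effect and ±100 for the full control effect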
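Media and compound were dispensed first, then trophozoites at 100 cells/well; plates sat 48 hrs at 37 deg C without oxygen before ATP luminescence reagent was added and read after 15-30 min at room temperature.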
Nrf2 ARE act = Nrf2 pathway activation | AREc32 ARE-luciferase reporter (MCF7-derived line), luminescence, 24 h | Potency, µM (series often up to 46.1 µM), for inactives: at the highest dose activation, actives largely listed as activators | hit rate 0.31% among 410,000; also: potency is read from the fitted curve at half-maximal effect; % of control where 0% means no effect; nearly all actives have a fitted effect of over 65% in size
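Nrf2 activation is followed as ARE-luciferase induction in the AREc32 line after one day of compound treatment; luminescence is read with Steady-Glo.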
* marks the source's active call; other numbers are inactive results; ? = inconclusive; . = no result given; [ ] = dose if it differs, or a comment. Only some compounds are listed: those with a hit (about 2.3% of all), similar ones and a draw of the others. Unless noted, calls follow the shape of the dose curve; as a rule, active = well fitted curve in the direction sought with a large enough effect; inconclusive = small, poorly fitted or top-dose-only effect, or another doubt; inactive = no such curve, though single readings can be large; an effect the other way counts as inactive or inconclusive.

SMILES | Apoferritin bind | A549 viability | Nrf2 block | mIDH1 inhibitor | Giardia kill | Nrf2 ARE act
CCN1CCN(Cc2nc3cc(NC(=O)c4cccc([N+](=O)[O-])c4)ccc3n2CC)CC1 | 63.4% | 3.3% | -4.5% | -3.1% | . | -0.9%
CCCOc1ccc(CNC(=O)c2cc3oc4ccccc4c3n2C)cc1 | 94.3% | -0.4% | ? | . | . | -1.3%
O=C(c1ccc(S(=O)(=O)c2ccccc2Cl)c([N+](=O)[O-])c1)N1CCN(Cc2ccccc2)CC1 | ? | ? | 18.4µM* | 1.6% | -0.6 | 18.9%
O=C(NNc1ccccc1Br)C(O)(c1cccc(C(F)(F)F)c1)c1cccc(C(F)(F)F)c1 | -4.2% | ? | ? | -12.1% | -16.5 | -2.1%
CN(C)c1cccc(S(=O)(=O)N2CCCN(S(=O)(=O)c3ccc4c(c3)OCCO4)CC2)c1 | . | 0.6% | -11.8% | . | . | .
C=C(C)[C@@H]1C2=CC(C(=O)OC)=C(C[C@@H](C(=C)C)[C@H]3O[C@H]3C3=C[C@H]1OC3=O)O2 | . | -4.7% | 4.6% | . | -11.4 | .
Cc1ccc(C)c(N2CCN(C(=O)C3CCN(C(=O)c4cc5sccc5n4C)CC3)CC2)c1 | 6.8% | ? | 20.6µM* | 3.6% | . | 0.3%
COc1ccc(/C=C/c2cc(C(=O)O)c3ccccc3n2)cc1 | 71.8% | -0.5% | 6.51µM* | 7.3% | -92.9* | -2.0%
CCCCNc1nc(Oc2ccc(=O)n(C)n2)nc(N(C)C)n1 | -4.4% | 0.0% | -3.2% | . | . | 8.3%
O=C(Nc1nc(-c2ccccc2)cs1)C1CCCN(S(=O)(=O)c2ccccc2)C1 (configuration not stated) | 12.4% | 0.0%[1.84 µM] | 20.6µM* | 2.5% | -9.1 | 0.1%
CC(=O)O[C@]1(C(C)=O)CC[C@H]2[C@@H]3C[C@H](C)C4=CC(=O)CC[C@]4(C)[C@H]3CC[C@@]21C | -3.6% | -14.5% | 0.259µM* | 15.8% | -8.8 | 1.1%
CC(C)(C)NC(=O)C1c2ccccc2OCC(=O)N1CC(F)(F)F (configuration not stated) | . | . | . | . | . | -0.2%
O=C(CSc1ncnc2ccccc12)Nc1cccc(S(=O)(=O)N2CCOCC2)c1 | -7.2% | -9.5% | 16.4µM* | 3.1% | 4.8 | 15.3%
N#C/C(=C/c1ccc(N2CCCCCC2)o1)c1ccc(Cl)cc1 | -18.5% | ? | -7.2% | 10.7% | 12.0 | 11.2µM*
Cc1ccc(F)cc1NC(=O)N1CCCN(C(=O)OC(C)(C)C)CC1 | 3.0% | 1.4% | -5.0% | 4.3% | -8.7 | -0.5%
CCCN1CCN(C(=S)Nc2ccccc2C(F)(F)F)CC1 | 23.2% | -1.8% | 16.4µM* | 6.8% | 6.8 | 2.0%
CCC(C)NC(=O)c1ccc2nc(CCc3ccccc3)oc2c1 (configuration not stated) | -10.1% | -0.7% | . | -14.2% | . | 1.1%
O=C(Nc1ccc(S(=O)(=O)Nc2ccccc2)cc1)c1ccc(CN2CCOCC2)cc1 | -12.0% | -4.5% | 4.11µM* | -2.4% | 13.9 | 0.3%
CCOc1ccc(CNC(=O)C2CCCN(S(=O)(=O)N(C)c3ccc(F)cc3)C2)cc1OC (configuration not stated) | 18.2% | -12.9% | ? | 0.0% | . | 1.0%
CCN1CCN(S(=O)(=O)c2cc(OCC(=O)NC3CCCCC3)c(C)cc2Cl)CC1 | -2.2% | -23.5% | 4.11µM* | -0.5% | 34.9 | 0.2%
NNc1nc(-c2ccccc2)nc2sc3c(c12)CCCC3 | -11.4% | 8.3% | ? | 11.1% | -4.8 | 1.41µM*
COc1ccc(OCCCC(=O)Nc2ccc(OC)c(S(=O)(=O)N3CCOCC3)c2)cc1 | . | 0.6% | -14.1% | -7.6% | -12.7 | 1.3%
CC(C)c1nc2sc3ccccc3c(=O)c2c(=O)n1Cc1ccccc1 | -4.2% | -7.4% | 25.9µM* | -3.8% | -9.8 | 0.5%
CCOC(=O)c1c(-c2cccs2)csc1NC(=O)CN(CC)CC | 11.8% | ? | 18.4µM* | -4.7% | -3.7 | -0.1%
Cc1ccc(F)c(C2C3C=CCC(c4ccccc4)C3C(=O)N2Cc2ccccc2)c1 (configuration not stated) | -3.9% | -11.5% | ? | . | 0.1 | .
SMILES | Apoferritin bind | A549 viability | Nrf2 block | mIDH1 inhibitor | Giardia kill | Nrf2 ARE act
CC(=O)N1CCN(S(=O)(=O)c2cccc(C(=O)OCc3ccc(C(C)(C)C)cc3)c2)CC1 | . | -13.3% | 23.1µM* | 2.0% | -8.8 | 0.0%
O=C(N/N=C(\c1ccccc1)c1ccccn1)c1cccc([N+](=O)[O-])c1 | -19.5% | -13.6% | 9.2µM* | 13.6% | 0.2 | 0.0%
CCOc1cc(CNCc2cc(OC)cc(OC)c2)ccc1OC | -13.8% | -7.9% | 8.2µM* | 5.0% | 19.4 | 0.8%
Cc1ccsc1CCN1C(=O)N(c2ccccc2)C(=O)C1CC(=O)Nc1ccc(Cl)cc1 (configuration not stated) | 2.5% | -23.2% | ? | 28.1% | . | 4.2%
O=C(Nc1ccc(-c2nc3ccccc3[nH]2)cc1)C1CCCN(Cc2ccn[nH]2)C1 (configuration not stated) | . | . | . | 6.2% | . | -0.9%
Cc1ccc(S(=O)(=O)NCc2ccc(N3CCN(C(=O)OC(C)(C)C)CC3)cc2)cc1 | -11.7% | -10.3% | 25.9µM* | -16.3% | 24.1 | 0.3%
O=C(N/N=C/c1ccccn1)c1sc2ccccc2c1Cl | -16.0% | -7.3% | -5.3% | 3.4% | 9.4 | ?
COc1ccc(C(=O)N2CCc3cc(OC)c(OC)cc3C2COc2ccccc2OC)cc1 (configuration not stated) | 53.7% | -1.2% | . | 12.8% | . | 0.2%
Cc1ccc(-c2cc(-c3ccccc3)c3c(N)c(S(C)(=O)=O)sc3n2)cc1 | ? | 11.3% | 13µM* | -4.6% | -8.5 | 2.3%
COc1ccc(/C(C)=N/NC(=O)c2nnn(-c3nonc3N)c2CN(C)c2ccccc2)cc1 | -19.9% | -12.6% | 16.4µM* | -7.9% | -5.0 | 0.4%
O=C(Nc1ccc(F)cc1)c1ccc(-n2cncn2)c([N+](=O)[O-])c1 | -7.9% | -5.8% | 23.1µM* | 34.5% | -15.0 | 3.0%
CC(C)CNC(=O)C1(C)CCCN1C(=O)c1ccc2c(c1)CCO2 (configuration not stated) | . | . | . | . | . | -0.6%[9.22 µM]
COc1ccc(C2NC(=S)NC3=C2CCCC3=C2SCCS2)cc1 (configuration not stated) | -16.3% | -21.2% | ? | 7.1% | 1.9 | 3.16µM*
COc1ccc(-c2nc3ccccc3c(=O)n2Cc2ccccc2)cc1OCc1ccc(NC(C)=O)cc1 | . | 0.6% | 7.2% | . | . | .
COc1cc(SC#N)ccc1N=Cc1c(C)[nH]n(-c2ccc(C)c(C)c2)c1=O | -11.5% | -17.3% | 9.1% | ? | -9.2 | 7.8%
Cc1cc(C)cc(CC2CC(=O)N(c3nc(C)cc(C)n3)C2=O)c1 (configuration not stated) | 5.62µM* | -1.5% | -9.7% | 2.5% | -14.7 | -0.4%
COc1ccccc1N(CC(=O)NC1CC2CCC1C2)S(=O)(=O)c1ccc(C)cc1 (configuration not stated) | 4.6% | -18.4% | 18.4µM* | -5.7% | -13.6 | 0.7%
Nc1[nH]n(-c2ccccc2)c(=O)c1N=Nc1ccccc1[N+](=O)[O-] | -20.2% | -6.8% | 16.3% | 7.3% | 0.1 | 5.9%
O=C(N/N=C/c1ccc([N+](=O)[O-])o1)C1CC1 | -13.5% | -21.1% | ? | -2.5% | -85.4* | 1.1%
COc1ccc(F)cc1CSc1nnnn1-c1ccc(O)cc1 | -6.1% | -8.9% | 8.4% | -7.7% | -1.2 | 3.0%
